Compound in the experiment: c1cn2cc(-c3ccc4cn[nH]c4c3)nc(Nc3ccc(N4CCOCC4)cc3)c2n1 [entospletinib]
In words: log2 fold change, soluble protein after heating vs DMSO (PISA); higher = thermal stabilisation; K562 cells, 10 uM, 30 min; active = over 0.2 and 3.5 SD of the protein, either way, in both replicates (recomputed). The method, boiled down:
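Soluble protein was defined as the supernatant after 21,000xg for 90 min. It came from K562 cells at 2×10^6 cells/mL given 10 μM compound for 30 min, heated in aliquots for 3 min across 48°C-58°C, pooled, and extracted in PBS with 0.5% NP-40 at 4°C, and was quantified by TMTpro 16plex LC-MS/MS with equalised channel sums. Thermal stability against control samples, from duplicates, is reported as log2 fold change.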

About 7,900 targets were measured; listed, in parts, are those with a hit and a random draw of the rest. About 0.6% of all pairs of compound and target were hits. Unmarked numbers belong to inactive results.

UniProt Q13362, sequence (Q13362 whole entry, looked up): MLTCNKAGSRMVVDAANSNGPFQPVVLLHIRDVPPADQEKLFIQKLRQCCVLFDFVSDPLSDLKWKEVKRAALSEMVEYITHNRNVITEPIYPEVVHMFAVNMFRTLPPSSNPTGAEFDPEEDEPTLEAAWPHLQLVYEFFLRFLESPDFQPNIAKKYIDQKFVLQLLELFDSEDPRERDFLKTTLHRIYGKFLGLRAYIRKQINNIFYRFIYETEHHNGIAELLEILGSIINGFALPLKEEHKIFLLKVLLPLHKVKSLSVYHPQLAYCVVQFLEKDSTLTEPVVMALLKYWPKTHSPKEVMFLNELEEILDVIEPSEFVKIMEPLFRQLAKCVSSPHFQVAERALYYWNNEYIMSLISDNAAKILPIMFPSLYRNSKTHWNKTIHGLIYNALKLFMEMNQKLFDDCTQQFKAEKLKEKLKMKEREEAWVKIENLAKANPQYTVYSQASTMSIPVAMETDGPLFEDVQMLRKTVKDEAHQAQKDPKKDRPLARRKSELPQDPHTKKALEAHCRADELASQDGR
UniProt O00329, sequence (O00329 whole entry, looked up): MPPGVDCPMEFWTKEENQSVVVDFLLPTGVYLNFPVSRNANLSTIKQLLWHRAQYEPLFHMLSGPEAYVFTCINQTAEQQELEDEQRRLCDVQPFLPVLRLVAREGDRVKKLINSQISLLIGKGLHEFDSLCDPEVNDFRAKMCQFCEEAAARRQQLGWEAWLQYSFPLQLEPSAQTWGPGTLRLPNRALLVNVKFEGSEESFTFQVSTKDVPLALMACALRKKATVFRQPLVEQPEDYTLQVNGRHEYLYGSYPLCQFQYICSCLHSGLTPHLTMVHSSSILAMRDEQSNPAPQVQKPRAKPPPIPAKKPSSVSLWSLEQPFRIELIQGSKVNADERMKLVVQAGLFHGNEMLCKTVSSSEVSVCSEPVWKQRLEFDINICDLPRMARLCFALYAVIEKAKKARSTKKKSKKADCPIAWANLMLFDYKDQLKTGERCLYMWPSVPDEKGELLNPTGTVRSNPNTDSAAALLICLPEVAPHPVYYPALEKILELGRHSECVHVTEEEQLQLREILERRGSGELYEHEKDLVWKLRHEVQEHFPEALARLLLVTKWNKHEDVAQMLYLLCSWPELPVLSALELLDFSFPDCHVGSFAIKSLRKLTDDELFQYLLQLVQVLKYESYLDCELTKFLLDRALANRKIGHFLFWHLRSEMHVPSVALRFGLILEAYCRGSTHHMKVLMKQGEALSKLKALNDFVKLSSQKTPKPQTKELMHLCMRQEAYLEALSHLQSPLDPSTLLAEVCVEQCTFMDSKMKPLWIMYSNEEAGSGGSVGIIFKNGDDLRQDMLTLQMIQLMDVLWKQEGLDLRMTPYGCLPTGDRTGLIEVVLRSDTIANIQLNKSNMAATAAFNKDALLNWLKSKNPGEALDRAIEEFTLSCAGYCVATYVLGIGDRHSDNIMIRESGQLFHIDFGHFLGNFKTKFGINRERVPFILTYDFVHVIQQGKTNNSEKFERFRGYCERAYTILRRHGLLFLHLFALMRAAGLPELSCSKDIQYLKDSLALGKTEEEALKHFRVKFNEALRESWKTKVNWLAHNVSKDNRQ
UniProt Q9NTI5, sequence (Q9NTI5 whole entry, looked up): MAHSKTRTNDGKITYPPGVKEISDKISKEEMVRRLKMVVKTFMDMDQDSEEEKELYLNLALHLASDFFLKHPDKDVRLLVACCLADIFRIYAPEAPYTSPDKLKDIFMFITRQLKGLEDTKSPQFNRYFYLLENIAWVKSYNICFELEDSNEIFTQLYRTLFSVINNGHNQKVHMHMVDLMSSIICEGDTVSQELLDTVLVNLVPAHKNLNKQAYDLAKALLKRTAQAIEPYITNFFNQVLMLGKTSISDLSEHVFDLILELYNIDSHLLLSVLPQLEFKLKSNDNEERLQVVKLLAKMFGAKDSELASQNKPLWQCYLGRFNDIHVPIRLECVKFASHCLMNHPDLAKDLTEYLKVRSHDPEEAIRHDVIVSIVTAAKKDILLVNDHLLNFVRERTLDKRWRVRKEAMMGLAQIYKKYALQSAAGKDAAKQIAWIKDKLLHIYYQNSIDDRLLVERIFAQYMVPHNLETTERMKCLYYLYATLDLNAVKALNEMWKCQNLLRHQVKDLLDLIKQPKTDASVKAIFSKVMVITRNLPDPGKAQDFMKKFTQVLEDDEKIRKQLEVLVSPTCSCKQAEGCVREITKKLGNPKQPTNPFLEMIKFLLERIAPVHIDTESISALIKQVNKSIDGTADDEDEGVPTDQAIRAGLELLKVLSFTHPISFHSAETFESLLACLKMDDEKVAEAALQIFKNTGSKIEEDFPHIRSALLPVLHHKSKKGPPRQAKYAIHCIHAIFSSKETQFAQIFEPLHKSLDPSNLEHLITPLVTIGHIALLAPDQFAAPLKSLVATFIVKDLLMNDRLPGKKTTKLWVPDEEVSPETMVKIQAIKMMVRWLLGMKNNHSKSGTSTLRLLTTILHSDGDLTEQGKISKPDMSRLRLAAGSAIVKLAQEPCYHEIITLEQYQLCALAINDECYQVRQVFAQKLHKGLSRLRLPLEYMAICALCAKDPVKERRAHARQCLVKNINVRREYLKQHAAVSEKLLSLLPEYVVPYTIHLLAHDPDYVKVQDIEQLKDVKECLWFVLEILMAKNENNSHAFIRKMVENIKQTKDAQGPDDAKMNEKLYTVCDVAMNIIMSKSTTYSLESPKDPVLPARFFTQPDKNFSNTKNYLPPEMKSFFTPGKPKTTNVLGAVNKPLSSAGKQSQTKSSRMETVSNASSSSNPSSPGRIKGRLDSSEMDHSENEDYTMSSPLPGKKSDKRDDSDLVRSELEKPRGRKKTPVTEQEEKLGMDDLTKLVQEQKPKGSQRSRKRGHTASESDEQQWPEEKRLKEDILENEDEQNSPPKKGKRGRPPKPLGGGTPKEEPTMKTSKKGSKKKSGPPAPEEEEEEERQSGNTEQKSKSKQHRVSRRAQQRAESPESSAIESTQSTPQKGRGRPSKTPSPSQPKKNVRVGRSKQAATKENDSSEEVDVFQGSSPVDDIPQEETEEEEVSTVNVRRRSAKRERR
UniProt Q13200, sequence (Q13200 whole entry, looked up): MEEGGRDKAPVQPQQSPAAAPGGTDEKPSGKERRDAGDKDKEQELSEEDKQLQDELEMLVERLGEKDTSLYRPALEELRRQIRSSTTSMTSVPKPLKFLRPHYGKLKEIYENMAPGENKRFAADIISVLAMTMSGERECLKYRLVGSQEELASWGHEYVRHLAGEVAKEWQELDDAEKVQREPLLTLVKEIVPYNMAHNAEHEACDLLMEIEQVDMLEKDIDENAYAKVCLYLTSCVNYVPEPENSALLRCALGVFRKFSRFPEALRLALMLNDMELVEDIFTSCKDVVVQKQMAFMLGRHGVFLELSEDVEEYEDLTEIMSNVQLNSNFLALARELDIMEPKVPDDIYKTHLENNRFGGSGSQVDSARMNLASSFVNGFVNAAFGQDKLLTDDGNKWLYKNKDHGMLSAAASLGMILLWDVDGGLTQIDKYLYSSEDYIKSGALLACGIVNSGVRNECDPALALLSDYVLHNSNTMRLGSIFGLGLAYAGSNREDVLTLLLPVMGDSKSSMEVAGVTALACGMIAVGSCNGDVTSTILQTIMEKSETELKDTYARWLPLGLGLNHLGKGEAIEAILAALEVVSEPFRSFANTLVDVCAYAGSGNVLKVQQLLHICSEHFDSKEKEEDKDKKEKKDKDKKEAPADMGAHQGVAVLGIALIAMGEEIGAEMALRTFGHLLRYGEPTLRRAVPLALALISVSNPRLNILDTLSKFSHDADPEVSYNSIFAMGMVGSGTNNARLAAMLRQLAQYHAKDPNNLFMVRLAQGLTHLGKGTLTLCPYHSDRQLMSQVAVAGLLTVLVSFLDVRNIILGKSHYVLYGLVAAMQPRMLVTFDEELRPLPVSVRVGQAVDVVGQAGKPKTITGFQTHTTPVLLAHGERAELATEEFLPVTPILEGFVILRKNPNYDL
UniProt Q9UNM6, sequence (Q9UNM6 whole entry, looked up): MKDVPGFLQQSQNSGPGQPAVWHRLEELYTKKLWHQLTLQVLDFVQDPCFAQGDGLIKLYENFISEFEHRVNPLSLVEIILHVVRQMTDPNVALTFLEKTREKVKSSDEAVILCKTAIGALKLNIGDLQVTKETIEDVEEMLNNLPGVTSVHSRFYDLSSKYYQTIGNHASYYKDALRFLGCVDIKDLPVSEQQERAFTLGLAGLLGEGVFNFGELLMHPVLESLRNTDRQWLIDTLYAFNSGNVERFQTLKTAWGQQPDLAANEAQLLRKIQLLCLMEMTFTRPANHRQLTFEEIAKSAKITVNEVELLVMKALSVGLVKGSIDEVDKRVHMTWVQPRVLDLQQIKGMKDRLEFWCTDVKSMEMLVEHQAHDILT
UniProt P07205, sequence (P07205 whole entry, looked up): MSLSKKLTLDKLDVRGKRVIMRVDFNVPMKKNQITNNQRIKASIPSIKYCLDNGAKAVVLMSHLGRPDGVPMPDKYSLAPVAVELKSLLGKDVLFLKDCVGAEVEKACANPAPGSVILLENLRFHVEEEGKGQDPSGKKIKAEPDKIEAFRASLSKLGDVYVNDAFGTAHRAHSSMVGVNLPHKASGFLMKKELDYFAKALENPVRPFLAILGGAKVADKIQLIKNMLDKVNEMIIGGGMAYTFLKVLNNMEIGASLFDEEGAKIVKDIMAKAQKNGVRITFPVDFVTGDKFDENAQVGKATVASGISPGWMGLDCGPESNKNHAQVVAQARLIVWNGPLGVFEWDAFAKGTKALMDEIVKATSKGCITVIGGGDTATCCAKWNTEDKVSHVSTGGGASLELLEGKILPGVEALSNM
UniProt O96011, sequence (O96011 whole entry, looked up, change not shown): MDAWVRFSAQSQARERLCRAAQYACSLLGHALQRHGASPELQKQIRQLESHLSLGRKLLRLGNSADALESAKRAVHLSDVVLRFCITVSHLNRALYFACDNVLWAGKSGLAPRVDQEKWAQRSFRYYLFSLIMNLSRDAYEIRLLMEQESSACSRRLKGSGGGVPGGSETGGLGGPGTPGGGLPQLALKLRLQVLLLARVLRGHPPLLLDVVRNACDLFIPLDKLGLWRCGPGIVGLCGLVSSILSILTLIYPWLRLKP

For PTGFRN (UniProt Q9P2B2), the log2 fold change was -0.007. The value for PARN (UniProt O95453) was -0.06. The value for PSMD3 (UniProt O43242) was 0.049; that for POLR3B (UniProt Q9NW08) was 0.

With PHKA2 (UniProt P46019), the log2 fold change is -0.043. The value for PIK3CD (UniProt O00329) was -0.206; that for PIP4K2A (UniProt P48426) was -0.049; that for PKM isoform 2 (UniProt P14618) was 0.128. On to PC (UniProt P11498), for which the log2 fold change is 0.002. The value for PIR (UniProt O00625) was 0.028; that for PPP2R5C isoform 2 (UniProt Q13362) was -0.041. The value for PCF11 (UniProt O94913) was -0.745 (active); that for PHLDB1 isoform 2 (UniProt Q86UU1) was -0.005. The value for PLBD2 (UniProt Q8NHP8) was -0.038; that for PHKG2 (UniProt P15735) was -0.279 (active); that for PIKFYVE (UniProt Q9Y2I7) was 0.003. As for PRPF4B (UniProt Q13523), the log2 fold change is 0.09. Turning to PPP1R12A (UniProt O14974), the log2 fold change is -0.045. The value for PCBP1 (UniProt Q15365) was -0.042. The value for PTGR2 (UniProt Q8N8N7) was 0.043. The value for QRICH1 (UniProt Q2TAL8) was -0.054. Consider PPID (UniProt Q08752), for which the log2 fold change is 0.019. The value for PEX16 isoform 2 (UniProt Q9Y5Y5) was -0.081; that for PCYT1A (UniProt P49585) was 0.017. The value for PGGHG (UniProt Q32M88) was 0.023; that for PRKCE (UniProt Q02156) was 0.016. The value for PLEKHM2 (UniProt Q8IWE5) was -0.051; that for PTPA (UniProt Q15257) was -0.004; that for PATL1 (UniProt Q86TB9) was 0.076. Turning to PDCD2L (UniProt Q9BRP1), the log2 fold change was -0.012.

With PPP2R5A (UniProt Q15172), the log2 fold change was 0.001. In the case of PFDN1 (UniProt O60925), the log2 fold change was -0.089. The value for PSMD13 (UniProt Q9UNM6) was 0.049.

Turning to PPP2R5C isoform 4 (UniProt Q13362), the log2 fold change was -0.023. The value for PRPF31 (UniProt Q8WWY3) was 0.025; that for PHF5A (UniProt Q7RTV0) was -0.101; that for PTDSS1 (UniProt P48651) was 0.147. The value for PARG (UniProt Q86W56) was -0.015; that for PSMD2 (UniProt Q13200) was -0.002. Take POGLUT1 (UniProt Q8NBL1): the log2 fold change was 0.06. The value for PIGT (UniProt Q969N2) was -0.018; that for PRKAR2B (UniProt P31323) was -0.166; that for PSMD12 (UniProt O00232) was 0.032. The value for POLR2K (UniProt P53803) was 0.24. The value for PEX13 (UniProt Q92968) was 0.012. Turning to PGK2 (UniProt P07205), the log2 fold change was -0.035. The value for POTEI (UniProt P0CG38) was -0.074. The value for PECAM1 (UniProt P16284) was -0.071; that for PSMB9 (UniProt P28065) was -0.251; that for PLA2G15 (UniProt Q8NCC3) was -0.063. The value for PIK3C3 (UniProt Q8NEB9) was 0.039; that for PDS5B (UniProt Q9NTI5) was -0.055. As to PCBP2 (UniProt F8VRH0), the log2 fold change is -0.004. The value for PLD3 (UniProt Q8IV08) was -0.01; that for PNPLA2 (UniProt Q96AD5) was -0.056. The value for PAN2 (UniProt Q504Q3) was -0.151.

On to PEX11B (UniProt O96011), for which the log2 fold change is -0.082. The value for PRKAB2 (UniProt O43741) was -0.12. The value for PLSCR1 (UniProt O15162) was -0.045; that for PIP4K2C (UniProt Q8TBX8) was -0.031.

PGGT1B (UniProt P53609): the log2 fold change was -0.037. On to PSMD1 (UniProt Q99460), for which the log2 fold change was -0.012. The value for PUM1 isoform 3 (UniProt Q14671) was 0.045.

The values above are taken from the supplement of paper PMC10849652.
